Screening data (PubChem)
Compounds with a hit are over-represented: about 3.5% of the library has one in this group of screens.
Rv3671c protease – inhibitors of M. tuberculosis serine protease Rv3671c | P9WHR9 | inhibition, % at 5.96 µM | 320,000 tested, 0.048% active; in the data active = inhibition above about 38%;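 also: extracellular domain of Rv3671c used as enzyme; 0% = enzyme with DMSO and 100% = no enzyme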
GDH-TPI counter-1 – counter-screen for M. tuberculosis FBA inhibitors: GDH-TPI coupled enzymes. AID 588335. inhibition, % at 4.8 µM. 360,000 tested, 1.2% active. GDH-TPI coupled enzyme counterscreen, NADH absorbance; in the data active = inhibition above about 30%;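 also: 0% = DMSO wells and 100% = wells lacking the enzyme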
UGM FP inh – inhibitors of M. tuberculosis UDP-galactopyranose mutase; purified UGM, fluorescence polarization probe displacement; 320,000 tested, 0.06% active; inhibition, % at 10 µM; P9WIQ1; in the data active = inhibition above about 10%, passing the limit was not always enough
Target sequence (P9WIQ1 whole entry, looked up): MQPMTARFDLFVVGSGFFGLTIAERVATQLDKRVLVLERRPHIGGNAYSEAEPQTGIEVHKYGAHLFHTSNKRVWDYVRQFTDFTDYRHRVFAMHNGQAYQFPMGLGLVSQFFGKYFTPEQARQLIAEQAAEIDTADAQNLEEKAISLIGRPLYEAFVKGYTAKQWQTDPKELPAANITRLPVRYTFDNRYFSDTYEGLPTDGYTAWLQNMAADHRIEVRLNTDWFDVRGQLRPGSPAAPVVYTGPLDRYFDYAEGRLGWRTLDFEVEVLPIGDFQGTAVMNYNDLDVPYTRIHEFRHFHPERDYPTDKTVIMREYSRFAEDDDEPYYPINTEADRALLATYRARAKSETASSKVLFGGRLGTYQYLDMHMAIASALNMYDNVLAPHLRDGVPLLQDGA
Mtb FBA inh – inhibitors of M. tuberculosis fructose-bisphosphate aldolase; purified M. tuberculosis FBA, fluorescence read-out; inhibition, % at 1 µM; 360,000 tested, 2.3% active; AID 588726;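 also: 0% = vehicle and 100% = reference inhibitor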
Mtb FBA inh conf – Mtb FBA inhibition, confirmed; shares compounds with Mtb FBA inh; purified M. tuberculosis FBA, fluorescence read-out; inhibition, % at 1 µM; 5,600 tested, 78% active; AID 651616;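 also: 0% = vehicle wells and 100% = reference inhibitor wells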
GDH-TPI counter-2 – counter-screen for M. tuberculosis FBA inhibitors: GDH-TPI coupled enzyme inhibition; GDH-TPI coupled enzyme counterscreen, fluorescence; 5,600 tested, 81% active; shares compounds with Mtb FBA inh; inhibition, % at 1 µM; in the data active = inhibition above about 10%
GDH-TPI DR – inhibits GDH-TPI coupling enzymes in dose response | GDH-TPI coupled enzyme assay, fluorescence, artifact counterscreen | 170 tested, 79% active | IC50, µM | shares compounds with Mtb FBA inh; call rule not given here
* = called active by the depositor; x = no result shown; + = active, no number. Rule as the data show it, unless noted: active = inhibition above about 27%; inactive = the rest.

SMILES | Rv3671c protease | GDH-TPI counter-1 | UGM FP inh | Mtb FBA inh | Mtb FBA inh conf | GDH-TPI counter-2 | others
COCCNC(=O)c1ccc(-c2cn[nH]c2)c2ccoc12 | x | 12 | x | 57* | 43* | 37*
CCOC(=O)c1cnc2c(C)cc(C)cc2c1NCCCN1CCOCC1 | x | 24 | 2 | 2 | x | x
O=c1oc2ccccc2cc1-c1ccccc1 | -4 | 17 | 0 | 31* | 11 | 2 | GDH-TPI DR=5.2*
Fc1ccccc1-c1nc(NCC2CC2)nc2ccsc12 | x | 4 | x | 42* | 100* | 84*
COc1ccc(C(O)c2ncc(-c3cccc4ccccc34)[nH]2)cc1F (stereo unspecified) | x | 4 | x | 41* | 36* | 36*
COc1cc(CCC(=O)Nc2cccc(C(F)(F)F)c2)cc(OC)c1OC | -4 | 11 | 2 | -1 | x | x
O=C(O)CNS(=O)(=O)c1ccc2c3c(cccc13)C(=O)N2 | x | 16 | 0 | 37* | + | 145*
CCCn1c(=O)[nH]c(=O)c2c1nc(-c1ccc(OC(F)(F)C(F)C(F)(F)F)cc1)n2CCOC (stereo unspecified) | -17 | -1 | -1 | 16 | x | x
O=C(NCc1ccc(Cl)cc1Cl)C1CC(=O)N(Cc2ccccc2)C1 (stereo unspecified) | -8 | -1 | 1 | 0 | x | x
CCOC(=O)N1CCC(N2CCCC(C(=O)c3ccc4cc(OC)ccc4c3)C2)CC1 (stereo unspecified) | 4 | 3 | 1 | 107* | 116* | 91*
Cc1cc(=O)oc2cc(NC(=O)c3cccc(F)c3)ccc12 | 3 | 2 | 0 | 1 | x | x
O=C1CCC(C(=O)OCc2cc(=O)oc3ccc4ccccc4c23)=NN1 | 0 | 22 | -2 | 31* | 91* | 62*
Cc1ccc(-n2c(-c3cccs3)nc3nc4ccccc4nc32)cc1 | -2 | x | 0 | x | x | x
C[C@H]1CN([C@@H](C)CO)C(=O)CCCn2cc(nn2)CO[C@@H]1CN(C)C(=O)Nc1ccc(N2CCN(C)CC2)cc1 | x | 3 | x | 5 | x | x
Cc1cc(=O)oc2cc(OCCc3ccccc3)ccc12 | -8 | 7 | 4 | 68* | 11 | -3 | GDH-TPI DR=2.5*
CCc1nc2c(OCc3ccc(F)c(F)c3)cccn2c1N(C)C(=O)c1cccs1 | x | 3 | x | 0 | x | x
Cc1ccc(NC(=O)Cn2c(O)c(N=NC(=O)c3ccncc3)c3ccccc32)cc1 | -9 | -1 | -2 | -9 | x | x
COc1ccc2c(c1)c(=O)oc1c(C)c(OCc3ccc(C(=O)O)cc3)ccc12 | -9 | 5 | -2 | 4 | x | x
O=C(NCc1ccccn1)C1CCN(S(=O)(=O)c2cc(Cl)ccc2Cl)CC1 | -7 | 6 | 2 | 4 | x | x
O=C(C[C@@H]1C/C=C\C[C@H](Cc2ccc(F)cc2)C(=O)OCCNC1=O)NCCO | 0 | -2 | 0 | -2 | x | x
CN(C(=O)COc1ccccc1)C1CCS(=O)(=O)C1 (stereo unspecified) | 7 | -3 | 1 | -2 | x | x
Cn1cc(/C=N/NC(=O)c2cc3cc(Br)ccc3o2)c2ccccc21 | -5 | 1 | 3 | 1 | x | x
COc1ccc(C(=O)N/N=C(\c2ccccc2)c2ccccn2)cc1 | 7 | 17 | -1 | 49* | 147* | 116*
Cc1ccc(CNS(=O)(=O)c2ccc(-c3cnc(C4CC4)o3)cc2)cc1 | -3 | 1 | 3 | 41* | 40* | 25*
O=C(O)c1ccc(C2Nc3ccccc3C(=O)N2Cc2ccccc2)cc1 (stereo unspecified) | 3 | 0 | -3 | 76* | 9 | 5
SMILES | Rv3671c protease | GDH-TPI counter-1 | UGM FP inh | Mtb FBA inh | Mtb FBA inh conf | GDH-TPI counter-2 | others
COc1ccc(C(=O)C2CCCN(S(=O)(=O)c3ccccc3F)C2)c(C)c1 (stereo unspecified) | -12 | 3 | 0 | 2 | x | x
Cc1ccc(-n2c(=O)c(C#N)cc3c(=O)n4cccc(C)c4nc32)cc1 | -5 | -1 | -1 | 62* | 138* | 84*
O=C(O)Cn1c(=O)c(-c2ccccc2)nc2ccccc21 | 3 | 26 | 2 | 56* | 119* | 88*
Cc1cc(=O)oc2cc(Nc3ccccc3)ccc12 | -5 | 9 | x | 5 | x | x
CCC(C)NC(=S)Nc1ccc2nc(N3CCOCC3)cc(C)c2c1 (stereo unspecified) | 2 | 6 | -2 | 29* | 1 | -2
O=C(Nc1nc(-c2ccccc2)cs1)c1ccccc1NS(=O)(=O)c1ccc(F)cc1 | -49 | 2 | 0 | 37* | + | +
CC(C)(CO)NS(=O)(=O)c1ccc2c(c1)oc(=O)c1cc(S(=O)(=O)NC(C)(C)CO)ccc12 | 4 | 9 | -2 | 81* | 5 | -10
Nc1nc2ccccc2nc1N | 2 | 3 | -2 | 51* | 69* | 61*
O=C(CSc1nnc(-c2ccco2)o1)NCCc1ccccc1 | -1 | 0 | -1 | 0 | x | x
CCCc1cc(=O)oc2c(C)c(OCC(=O)N3CCC(C(=O)O)(c4ccccc4)CC3)ccc12 | -1 | 8 | 0 | 32* | 103* | 91*
CCCN(CCC)C(=O)c1cc2c(=O)n3cccc(C)c3nc2s1 | 0 | 24 | -4 | 30* | 137* | 98*
O=C(O)CC1(CC(=O)Nc2ccc(Cl)cc2C(=O)c2ccccc2)CCCC1 | 5 | -7 | 0 | 0 | x | x
O=C(Nc1ccncc1)C1CCN(S(=O)(=O)c2cccc(C(F)(F)F)c2)CC1 | 1 | 5 | 1 | 2 | x | x
CS(=O)(=O)Nc1ccccc1-c1cccc2nccn12 | x | -1 | x | 40* | 58* | 39*
COc1cc2nc(N3CCN(C(=O)C4COc5ccccc5O4)CC3)nc(N)c2cc1OC (stereo unspecified) | 4 | 18 | -2 | 85* | 148* | 110*
COc1cc(Br)cc2cc(C(=O)NCC3CCCO3)c(=O)oc12 (stereo unspecified) | -4 | 4 | 3 | 2 | x | x
CN(C)C(=O)c1cccc(-c2cccc3nccn23)c1 | x | 7 | x | 41* | 88* | 58*
CCc1cc(=O)oc2cc(C)cc(OC(C)C(=O)NCc3ccncc3)c12 (stereo unspecified) | 1 | 3 | 1 | 84* | 0 | -5
Cc1cc(OCC(=O)NCC2CCC(C(=O)O)CC2)c2c(C)c(C)c(=O)oc2c1 (stereo unspecified) | 5 | 6 | -3 | 21 | x | x
CCCN1CCN(C(=O)c2ccc(S(=O)(=O)N(C)c3ccccc3OC)cc2)CC1 | x | 0 | x | 1 | x | x
Cc1oc2c(c(C)cc3oc(=O)c(CC(=O)NCCC(=O)O)c(C)c32)c1C | x | 23 | -2 | 31* | 159* | 99*
